# Source: the supplement of paper PMC6331611
# ± gives the standard deviation of the averaged measurements. In all, about 1,600 compounds were measured (“normalized growth (OD600, IQM-normalized) in LPM”: median about 1, lowest 2% from about 0.014 on). The sample holds the lowest values, similar compounds and a random draw of the others, so the mix is not that of the screen.
# System: Salmonella enterica serovar Typhimurium SL1344
# Experiment: normalized growth (OD600, IQM-normalized) in LPM (fraction of plate interquartile mean); higher = more bacterial growth (less inhibition)
# Conditions: LPM pH 5.8; 10 µM; 16 h
row,SMILES,normalized growth
1,[O-][n+]1ccccc1[S-].[O-][n+]1ccccc1[S-].[Zn+2],0.00799 ± 0.00024
2,Oc1ccc(Cl)cc1Cc1cc(Cl)ccc1O,0.895 ± 0.086
3,C[N+]1(C)CCCC(OC(=O)C(O)(c2ccccc2)c2ccccc2)C1 (stereo not given),1.1 ± 0.011
4,C[N+]12CCC(CC1)C(OC(=O)C(O)(c1ccccc1)c1ccccc1)C2 (stereo not given),1.05 ± 0.026
5,Oc1noc2c1CCNC2,0.948 ± 0.041
6,NC(=O)C[S+]([O-])C(c1ccccc1)c1ccccc1 (stereo not given),0.865 ± 0.082
7,O=C([O-])Cc1ccccc1.[Na+],1.14 ± 0.026
8,CCCCOC(=O)c1ccccc1C(=O)OCCCC,1.363 ± 0.0046
9,Oc1ccc2c3c1O[C@H]1[C@@H](O)CC[C@@]4(O)[C@@H](C2)N(CC2CCC2)CC[C@]314,0.92 ± 0.12
10,CC(C)(O)C(Cl)(Cl)Cl,1 ± 0.032
11,CC(C)C[C@H]1C(=O)N2CCC[C@H]2[C@]2(O)O[C@](NC(=O)[C@@H]3C=C4c5cccc6[nH]c(Br)c(c56)C[C@H]4N(C)C3)(C(C)C)C(=O)N12,0.947 ± 0.03
12,O=[N+]([O-])O[C@@H]1CO[C@H]2[C@@H]1OC[C@@H]2O,1.11 ± 0.026
13,CC(=O)[O][Hg][c]1ccccc1,0.0096 ± 0.00029
14,C[CH2][Hg][S]c1ccccc1C(=O)[O-].[Na+],0.00984 ± 0.0003
15,CC(Cc1ccc(O)cc1)NCC(O)c1cc(O)cc(O)c1 (stereo not given),1.087 ± 0.0059
16,NP(N)(=O)NC(=O)c1ccc(F)cc1,1.06 ± 0.017
17,Cc1ccc(O)cc1.Cc1cccc(O)c1.Cc1ccccc1O,0.955 ± 0.19
18,CCn1cc(C(=O)O)c(=O)c2cc3c(cc21)OCO3,0.00952 ± 0.00073
19,Oc1ccc(Cl)cc1,0.971 ± 0.012
20,CC[C@H]1CN2CC[C@H]1C[C@@H]2[C@@H](O)c1ccnc2ccc(OC)cc12,0.912 ± 0.022
21,Oc1cc(Cl)ccc1Oc1ccc(Cl)cc1Cl,0.00811 ± 0.00016
22,CCOP(=S)(OCC)Oc1nc(Cl)c(Cl)cc1Cl,1.33 ± 0.11
23,O=C1CCO1,0.959 ± 0.039
24,O=[N+]([O-])C(Br)(CO)CO,0.786 ± 0.02
25,CC(C)=CC1C(C(=O)OCc2cccc(Oc3ccccc3)c2)C1(C)C (stereo not given),0.894 ± 0.04
